This is a sample that favours compounds with a hit; in the whole collection about 3.6% have one here.
esBAF inh – Bmi1 luciferase reporter increase in mESCs, primary screen, esBAF inhibitor project, mouse ES cells, Bmi1 luciferase knock-in, single point; 24 h; 100% = twice the neutral-well signal; reporter increase, % at 12.5 µM; actives 2% (n = 350,000); AID 602393, 2012; in the data active = activation above about 40%; inconclusive = no clear call, values can overlap the other calls;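 also: 0% = median of the plate's neutral control wells and 100% = double that signal; a rise in the Bmi1 reporter signal indicates esBAF inhibition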
MITF TRPM1 HTS – activators of MITF-driven TRPM1 promoter reporter, primary screen, cell-based, SK-MEL-5, luciferase, single point; SK-MEL-5 TRPM1-promoter luciferase, 24 h; % of positive control, neutral wells = 0; actives 0.75% (n = 300,000); activation, % at 12.5 µM;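 active = mean activation of at least 80% with every replicate also reaching 80%; inconclusive = mean reaches 80% but some replicate falls short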;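 also: 0% = neutral control wells and 100% = parthenolide positive control wells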
APOBEC3A inh – APOBEC3A ssDNA deaminase inhibitors, primary screen, selectivity assay for APOBEC3G inhibitor project, biochemical, FAM/TAMRA oligo cleavage fluorescence; DNA dC->dU-editing enzyme APOBEC-3A (Homo sapiens), P31941; recombinant A3A, FAM/TAMRA ssDNA deamination fluorescence; inhibition, % at 20 µM; actives 0.41% (n = 330,000);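 active = at least 40% inhibition at 20 µM here, with at most 30% in a related deaminase screen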;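 also: plate controls were A3A with DMSO for no effect and wells lacking A3A enzyme for full effect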
Target sequence (P31941 whole entry, looked up): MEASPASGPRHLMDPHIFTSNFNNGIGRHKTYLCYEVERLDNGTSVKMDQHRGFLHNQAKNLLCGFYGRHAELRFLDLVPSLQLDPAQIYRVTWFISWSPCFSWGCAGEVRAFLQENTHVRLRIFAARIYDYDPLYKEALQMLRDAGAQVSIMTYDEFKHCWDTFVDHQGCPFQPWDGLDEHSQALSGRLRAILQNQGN
APOBEC3G inh – APOBEC3G DNA deaminase inhibitors, primary screen, biochemical, fluorescence, single-stranded DNA substrate, uHTS; recombinant A3G, ssDNA deamination FAM/TAMRA fluorescence; inhibition, % at 20 µM; AID 493012, 2011; actives 0.28% (n = 330,000); DNA dC->dU-editing enzyme APOBEC-3G (Homo sapiens), Q9HC16;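 active = inhibition of at least 40% at 20 µM, with no more than 30% in the related APOBEC3A deaminase screen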;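 also: plate controls were DMSO wells with A3G for no effect and wells lacking A3G enzyme for full effect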
Target sequence (Q9HC16 whole entry, looked up): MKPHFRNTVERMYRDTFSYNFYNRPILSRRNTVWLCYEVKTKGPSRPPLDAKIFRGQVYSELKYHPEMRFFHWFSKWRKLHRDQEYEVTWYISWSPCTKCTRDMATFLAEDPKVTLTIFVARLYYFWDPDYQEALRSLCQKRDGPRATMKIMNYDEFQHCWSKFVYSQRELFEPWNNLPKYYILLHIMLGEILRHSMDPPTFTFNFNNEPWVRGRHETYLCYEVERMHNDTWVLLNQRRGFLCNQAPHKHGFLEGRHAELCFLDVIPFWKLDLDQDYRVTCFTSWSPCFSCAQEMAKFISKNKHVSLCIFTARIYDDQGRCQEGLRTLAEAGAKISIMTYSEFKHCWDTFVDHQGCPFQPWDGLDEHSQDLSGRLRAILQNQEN
Wnt bcat act – Wnt/beta-catenin pathway activators, primary screen, cell-based, plate reader, single point | actives 1.2% (n = 300,000) | activation, % at 9.35 µM | Wnt/beta-catenin reporter cell assay, activator; in the data active = activation above about 30%, passing the limit was not always enough; inconclusive = no clear call, values can overlap the other calls;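 also: 0% = neutral control wells and 100% = positive control wells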
PHOSPHO1 block – PubChem AID 1565. actives 1.1% (n = 290,000). inhibition, % at 13.3 µM. recombinant PHOSPHO1, absorbance phosphatase assay. Phosphoethanolamine/phosphocholine phosphatase (Homo sapiens), Q8TCT1; in the data active = inhibition above about 60%
Numbers without * were called inactive; ? = inconclusive; · = not tested or not shown.

SMILES	esBAF inh	MITF TRPM1 HTS	APOBEC3A inh	APOBEC3G inh	Wnt bcat act	PHOSPHO1 block
CC(C)(C)NC(=O)c1ccccc1NC(=O)C1CCCO1 (stereo unspecified)	·	4	-5	-6	-1	26
Cc1nc2ccccc2c(=O)n1-c1cccc(NC(=O)c2cccs2)c1	7	-3	3	0	2	·
O=C(NN=Cc1ccc2c(c1)OCO2)c1ccc([N+](=O)[O-])cc1	·	·	·	·	1	·
O=C(c1ccccc1)c1cccc(NC(=O)c2ccco2)c1	66*	49	-18	3	·	-19
CC(=O)Nc1nc2c(F)cccc2s1	0	12	2	0	1	·
S=c1[nH]nc(-c2ccc3ccccc3n2)o1	4	-2	-2	6	·	89*
C[C@H](CO)N1C[C@H](C)[C@H](CN(C)Cc2ccc(C(=O)O)cc2)OCCCC[C@H](C)Oc2ccc(NS(C)(=O)=O)cc2C1=O	1	·	·	·	·	·
CN1C(=O)c2cc(NC(=O)C3CCOCC3)ccc2OC[C@H]2O[C@H](CC(=O)NCCc3ccncc3)CC[C@H]21	-3	·	·	·	·	·
Clc1ccccc1-c1nn2c(Cn3cnc4ccccc43)nnc2s1	-6	0	6	28	-3	84*
C[C@@H]1CCCCO[C@@H](CN(C)C(=O)CCCN(C)C)[C@H](C)CN([C@@H](C)CO)C(=O)c2cc(NC(=O)CCCN(C)C)ccc2O1	-8	·	·	·	·	·
c1ccc2c(c1)ncn2Cc1nnc2sc(-c3ccc4c(c3)OCO4)nn12	-2	13	1	9	-4	67*
Cc1cc(C)n(-c2nc(NCCO)c3c4c(sc3n2)CCCC4)n1	·	-5	-3	-6	·	81*
CO[C@H]1CN(C)C(=O)c2ccc(NC(=O)Cc3ccccc3)cc2OC[C@@H](C)N(C(=O)c2ccccc2F)C[C@@H]1C	-5	·	·	·	·	·
CCOCc1cnc(C)nc1NCC(=O)c1c(C)n(C)c2ccc(OC)cc12	·	-14	·	·	·	92*
COc1ccc(/C=C/c2nc3ccccc3n2Cc2ccc(OC)c(OC)c2)cc1	?	108*	2	-8	23	-12
COc1ccc(CCNC2=C(Cl)C(=O)N(CCc3ccccc3)C2=O)cc1OC	·	0	-3	-3	2	5
Cn1nc(C(F)(F)F)c2cc(C(=O)O)sc21	·	1	-2	-3	-10	40
Cc1ccc(-n2c(C)cc(/C=c3/sc4nc5ccccc5n4c3=O)c2C)cc1	·	·	-4	-6	·	62*
Cc1ccc(S(=O)(=O)N(C)C[C@H]2OCCCC[C@H](C)Oc3ccc(NC(=O)Nc4ccc5c(c4)OCO5)cc3C(=O)N([C@H](C)CO)C[C@H]2C)cc1	49*	·	·	·	·	·
CCC(=O)N(C)C[C@@H]1Oc2cc(C#Cc3ccncc3)ccc2S(=O)(=O)N([C@H](C)CO)C[C@@H]1C	-1	·	·	·	·	·
O=C(N/N=C/c1ccc(OC(=O)c2cccs2)cc1)c1ccccn1	·	99*	-3	-6	28	21
Cc1ccc(C)c(NS(=O)(=O)c2ccc(-c3ccc(=O)[nH]n3)o2)c1	-5	0	-1	-2	0	65*
Cn1c(-c2ccc([N+](=O)[O-])cc2)nc2ccccc21	6	34	-1	0	32*	4
C[C@H](NC(=O)C[C@H]1C=C[C@@H](NC(=O)CN2CCOCC2)[C@H](CO)O1)c1ccccc1	-1	·	·	·	·	·
CSc1nc2oc3c(c2c2nncn12)CC(C)(C)SC3	-48	-11	-6	-8	0	78*
SMILES	esBAF inh	MITF TRPM1 HTS	APOBEC3A inh	APOBEC3G inh	Wnt bcat act	PHOSPHO1 block
O=C(N/N=C/c1ccc(Cl)cc1)c1ccc2c(c1)OCO2	63*	46	-3	-9	18	32
O=C(N[C@H]1CC[C@@H](CC(=O)N2CCC(Cc3ccccc3)CC2)O[C@H]1CO)c1cnccn1	5	·	·	·	·	·
O=C(Nc1ccc(-c2nc3cccnc3s2)cc1)c1ccco1	-7	·	-2	-3	20	8
Cc1ccc(S(=O)(=O)N[C@@H]2C=C[C@@H](CC(=O)NCc3ccccc3F)O[C@H]2CO)cc1	1	·	·	·	·	·
CC(C)Sc1nc(SCC(=O)NCc2ccco2)c2c3c(sc2n1)COC(C)(C)C3	?	24	6	-5	·	-6
COCC#Cc1cnc2c(c1)C(=O)N([C@H](C)CO)C[C@H](C)[C@H](CN(C)C(=O)Nc1c(C)noc1C)O2	-4	·	·	·	·	·
COc1ccccc1C(=O)Nc1nnc(SCC(=O)NC2CCCC2)s1	-5	91*	5	-4	·	12
COc1ccc(C)cc1NC(=O)C1CCCN1S(=O)(=O)c1ccccc1F (stereo unspecified)	4	-2	14	-2	62*	·
O=C(Nc1ccc(-c2nc3cccnc3s2)cc1)c1cccnc1Cl	-7	54	3	-4	38*	11
C[C@H](CO)N1C[C@H](C)[C@H](CN(C)Cc2ccncc2)OCCCC[C@H](C)Oc2ccc(NC(=O)NC3CCCCC3)cc2C1=O	5	·	·	·	·	·
NC(=O)c1cc(Cl)ccc1OCC(=O)Nc1ccc2c(c1)OCO2	-48	57	35	-8	68*	·
O=C(Nc1ccccn1)c1c(O)c2cccc3c2n(c1=O)CCC3	64*	7	6	-3	·	-9
Cc1cccc(NC(=S)N/N=C/c2c[nH]c3ccccc23)c1	88*	-8	2	1	10	-2
COc1ccc(NC(=O)N(C)C[C@@H]2Oc3cc(C#CCC(C)C)ccc3S(=O)(=O)N([C@H](C)CO)C[C@@H]2C)cc1	5	·	·	·	·	·
CCN(CC)c1ccc(NC(=O)c2cccnc2)cc1	32	57	-9	-8	37*	-22
O=C(O)COn1c(-c2ccc(Cl)cc2)nc2ccc(Cl)cc21	·	57	-3	-6	13	25
CC(=O)Nc1ccc(C(=O)CSc2nc3ccccc3n2CC(=O)N2CCCC2)cc1	-7	-3	-3	-8	·	71*
Cc1ccc(-n2cc(CNCCN3CCOC3=O)c(-c3cccc(C)c3)n2)cc1	·	-3	-5	-6	-7	3
S=C(NCCc1ccc(Cl)cc1)NC1CCCCC1	63*	89*	-3	-7	15	29
COC(=O)C1=C(C(=O)OC)SC(=C2C(=S)C(C)(C)N(C(=O)C3CC3)c3ccccc32)S1	0	0	5	5	·	79*
CCOC(=O)C1(Cc2cccc(Cl)c2)CCCN(C(=O)CCOC)C1 (stereo unspecified)	8	7	-2	-7	0	41
O=C(Nc1ccc2nc(-c3cccs3)[nH]c2c1)c1ccco1	83*	103*	-2	-5	·	-7
N#C/C(=C\Nc1ccc2c(c1)OCCO2)c1nc2ccccc2[nH]1	44*	77	-3	-6	·	-96

Screens as filed in PubChem.
